According to the supplement of paper PMC6555819:

Assays:
Test in all cases: PBM binding z-score (relative to random genomic background probes); higher = stronger binding; sequences stand for … in GC…GCGATTGACAGCGTAGAATGAAGG
[1] = tested on: FXR:RXRa (NR concentration 270 nM, RXRa partner concentration 90 nM)
How it was run: (§1)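 Ligand-free nuclear receptor dimers were applied to custom Agilent 4×180K protein-binding microarrays whose double-stranded probes carried direct-repeat seeds, single-nucleotide variants, half-site ablations and random human genomic background sequences in 34-nt variable regions. Incubation lasted 1 h. Binding z-scores were computed against the random background probes from regression-normalized fluorescence.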

[2] = tested on: LXRa:RXRa (NR concentration 270 nM, RXRa partner concentration 90 nM)
How it was run: as §1

[3] = tested on: LXRa homodimer (NR concentration 270 nM)
How it was run: as §1

[4] = tested on: LXRb:RXRa (NR concentration 270 nM, RXRa partner concentration 90 nM)
How it was run: as §1

[5] = tested on: LXRb homodimer (NR concentration 270 nM)
How it was run: as §1

[6] = tested on: PPARa:RXRa (NR concentration 270 nM, RXRa partner concentration 90 nM)
How it was run: as §1

[7] = tested on: PPARg:RXRa (NR concentration 180 nM, RXRa partner concentration 90 nM)
How it was run: as §1

[8] = tested on: PPARg:RXRa 270nM:90nM, anti-RXR (NR concentration 270 nM, RXRa partner concentration 90 nM)
How it was run: as §1

[9] = tested on: PPARg:RXRa 30nM:10nM, anti-RXR (NR concentration 30 nM, RXRa partner concentration 10 nM)
How it was run: as §1

[10] = tested on: PPARg:RXRa 90nM:30nM, anti-RXR (NR concentration 90 nM, RXRa partner concentration 30 nM)
How it was run: as §1

| Sequence | PBM binding z-score [1] | PBM binding z-score [2] | PBM binding z-score [3] | PBM binding z-score [4] | PBM binding z-score [5] | PBM binding z-score [6] | PBM binding z-score [7] | PBM binding z-score [8] | PBM binding z-score [9] | PBM binding z-score [10] |
| --- | --- | --- | --- | --- | --- | --- | --- | --- | --- | --- |
| CCGACTGGCGCAAAGGTTACCATACTCAGTACGA | 0.725 | 1.29 | -0.0542 | 1.78 | -0.938 | 3.45 | 5.96 | 6.74 | 4.81 | 6.59 |
| GCGACTGTGGCAAAGCAGGTTACCATAAGGTTGG | -0.28 | -0.311 | -0.53 | -0.511 | -1.38 | 0.3 | 0.331 | -0.377 | -0.529 | -0.508 |
| TAGCCTAGGTCGTTGGGCCAGTATAGTACGCATC | 0.234 | -0.0129 | -0.222 | 0.178 | -0.371 | 0.544 | 0.271 | 0.0972 | -0.401 | -0.153 |
| CGTCAAAGTTCAACTAAGGTACCGTAAAGCACGC | 7.12 | 6.16 | 4.3 | 4.18 | 2.24 | 5.12 | 4.93 | 5.42 | 2.29 | 4.15 |
| CCTACTGGGCCATTCAGAGGTCATGGATCATATG | 2.57 | 4.16 | 5.17 | 3.61 | -0.202 | 4.54 | 2.64 | 3.6 | 1.23 | 3.29 |
| CGAACGAGGGCATGAGTTGATAGCCAATGCCGAT | 0.587 | 0.378 | -0.567 | -0.0834 | -0.821 | 1.33 | 1.39 | 1.49 | 0.255 | 0.727 |
| ATATGTAGGTTATCGGGTCCTTCAGTTTGCGCAT | 0.663 | 0.859 | 0.528 | 0.856 | 0.389 | 3.24 | 5.01 | 4.43 | 1.77 | 3.45 |
| AGAACAAGGGCACGCTGAGTTGATAGCAGAGTAG | 0.401 | 0.296 | -0.369 | -0.0707 | -0.878 | 1.38 | 1.28 | 0.671 | 0.364 | 0.255 |
| TAGCCTAGGTCATTGGGCCAGTACAGTACGCATC | 4.4 | 3.61 | 1.04 | 2.35 | 0.354 | 3.83 | 3.38 | 3.78 | 0.72 | 2.63 |
| TTACCAAGGTGAAAGGTCGCTGATGCACGCCTTG | 2.82 | 2.6 | -0.188 | 2.24 | -0.623 | 5.25 | 8.28 | 8.53 | 7.04 | 9.59 |
| ATCTCTAGGTAACAAGTGCAGTGAAAGAGAGGAC | 0.0619 | 0.181 | -0.0829 | -0.182 | 0.699 | 0.43 | 1.07 | 1.38 | 0.591 | 1.05 |
| CAAACTAGGTCGCAGAGGTCAAAGTCCGTGCGTA | 5.75 | 6.03 | 5.84 | 5.36 | 1.26 | 5.7 | 7.46 | 6.53 | 4.01 | 6.06 |
| AGAATGAGGTTATACGTAGATAAGGGAAGAAAGT | 2.05 | 1.86 | -0.00161 | 1.56 | 0.00672 | 3.3 | 2.47 | 2.07 | 1.02 | 1.67 |
| TCTTATAGATCAGCAGGTTAAGAAAGCTGGCCAA | 0.0686 | 0.24 | -0.273 | 0.335 | -0.379 | 0.481 | -0.154 | 1.43 | 2.63 | 2.09 |
| ATCGAAAGGTCGTGAGGTGAGCATACAGAAAGGC | 4.88 | 3.62 | -0.0763 | 2.89 | 0.368 | 4.84 | 3.58 | 4.56 | 1.29 | 2.96 |
| AAAGACAGGTGATGAAGGTAACTCAGGCTATCAT | -0.191 | -0.0472 | 0.0332 | 0.0714 | -0.0721 | 0.593 | 0.785 | 0.567 | 0.567 | 0.473 |
| TCTTGTAGATCAAAGATTAAGAAAGCCGAAGCCT | 0.277 | 0.499 | -0.302 | 0.245 | -0.0264 | 1.12 | 1.55 | 3.63 | 3.56 | 3.75 |
| GCTTACGGGTCAAAGGTTATATCATGAATAGAAT | 7.77 | 6.12 | 1.25 | 5.78 | 1.03 | 6.94 | 11.4 | 9.51 | 10.9 | 11.1 |
| GGAACGAGGGCAAAGTTGATAGGATCTGTCGACG | 1.38 | 1.05 | -0.433 | 0.86 | -0.537 | 4.22 | 6.9 | 6.73 | 5.71 | 6.95 |
| CAGACTGGGGCAGAAAGGTTACCATACCATCCGG | 1.11 | 1.5 | -0.0304 | 1.4 | 0.122 | 2.53 | 2.23 | 3.3 | 1.29 | 2.79 |
| ACTAGCAGGCCAAGGGTCACCCAAGATTAGTCCG | 3.24 | 2.98 | 0.036 | 2.76 | -0.624 | 5.01 | 8.49 | 7.88 | 6.88 | 9.09 |
| ATCGAAAGGTCGAGGTGGGTATAGAGAAAGGGAA | 4.46 | 3.55 | 0.722 | 3.12 | 0.942 | 4.74 | 2.59 | 3.11 | 1.17 | 1.97 |
| TCTAGCAGGCCAGAGGGTCACACAAGAGGTACGG | 1.67 | 1.66 | -0.408 | 1.83 | -1.34 | 3.11 | 2.49 | 3.28 | 2.36 | 3.09 |
